Out of some 5,500 compounds screened, about 2,000 (36%) were called active. Another 18% or so got no clear call; they are omitted. Cut-off read from the data, not from the text of the source: active = normalized growth mostly below about 0.91 (no sharp cut-off); inconclusive = no clear call, values can overlap the other calls; inactive = mostly above about 0.92. Some of the results follow.
Test: chemical genetic growth profiling, strain panel (AID 1159580);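 note: tested at 20 µM; growth read once vehicle control cultures reached saturation at 30 °C; 1 = growth at the plate median or of vehicle wells; lower values mean less growth of the strain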
Conditions: S. cerevisiae deletion strains, growth OD
[1] = locus YAL013W, strain DEP1, active compounds read low
[2] = locus YAL040C, strain CLN3, active compounds read low
[3] = locus YCL061C, strain MRC1 (second series), active compounds read low
[4] = locus YDR150W, strain NUM1, active compounds read low
[5] = locus YER002W, strain NOP16, active compounds read low
[6] = locus YJR075W, strain HOC1, active compounds read low
[7] = locus YNL153C, strain GIM3, active compounds read low
[8] = locus YNL175C, strain NOP13, active compounds read low
[9] = locus YNL197C, strain WHI3, active compounds read low
[10] = locus YNL224C, strain SQS1, active compounds read low
[11] = locus YOR083W, strain WHI5 (second series), active compounds read low
[12] = locus YPL055C, strain LGE1, active compounds read low
[13] = locus YHR030C, strain SLT2, active compounds read low
[14] = locus YHR079C, strain IRE1, active compounds read low
[15] = locus YJL095W, strain BCK1, active compounds read low
[16] = locus YJR066W, strain TOR1, active compounds read low
[17] = locus YLR113W, strain HOG1, active compounds read low
[18] = locus YNL183C, strain NPR1, active compounds read low
[19] = locus YOR231W, strain MKK1, active compounds read low
[20] = locus YPL256C, strain CLN2, active compounds read low

Measured: normalized growth

N=C(N)SCCc1ccc(CCSC(=N)N)cc1
inactive: [1] 1.01 | [2] 1 | [3] 0.996 | [4] 1 | locus YDR363W, strain ESC2, active compounds read low 1.04 | [5] 0.996 | [6] 0.987 | [7] 0.964 | [8] 1 | [9] 1.03 | [10] 1.02 | locus YNL322C, strain KRE1, active compounds read low 1 | [11] 0.995 | [12] 1.02

N=C(N)SCCN
active: locus YLR357W, strain rsc2, active compounds read low 0.833
inactive: [1] 1.06 | locus YAL021C, strain ccr4, active compounds read low 0.98 | locus YAL026C, strain drs2, active compounds read low 1 | locus YAL030W, strain snc1, active compounds read low 1.01 | [2] 1.05 | locus YBL061C, strain skt5, active compounds read low 1.01 | locus YBR009C, strain hhf1, active compounds read low 1 | locus YBR023C, strain chs3, active compounds read low 1 | locus YBR171W, strain sec66, active compounds read low 1.01 | locus YBR231C, strain swc5, active compounds read low 0.992 | locus YBR279W, strain paf1, active compounds read low 0.998 | locus YCL011C, strain gbp2, active compounds read low 1.01 | locus YCL016C, strain dcc1, active compounds read low 0.999 | [3] 0.995 | locus YCL061C, strain MRC1, active compounds read low 1.01 | locus YCL069W, strain vba3, active compounds read low 1.01 | locus YCR088W, strain abp1, active compounds read low 1 | locus YDL005C, strain med2, active compounds read low 0.997 | locus YDL040C, strain nat1, active compounds read low 0.998 | locus YDR001C, strain nth1, active compounds read low 1.01 | locus YDR069C, strain doa4, active compounds read low 0.999 | locus YDR137W, strain rgp1, active compounds read low 1 | [4] 1.02 | locus YDR159W, strain sac3, active compounds read low 0.995 | locus YDR195W, strain ref2 0.941 | locus YDR297W, strain sur2, active compounds read low 1.01 | locus YDR334W, strain swr1, active compounds read low 1 | locus YDR335W, strain msn5, active compounds read low 1 | locus YDR392W, strain spt3, active compounds read low 0.856 | locus YEL003W, strain gim4, active compounds read low 1.01 | locus YEL037C, strain rad23, active compounds read low 0.996 | locus YEL061C, strain CIN8 (second series), active compounds read low 1 | [5] 0.986 | locus YER015W, strain faa2, active compounds read low 1.01 | locus YER016W, strain bim1, active compounds read low 1 | locus YER111C, strain swi4, active compounds read low 1 | locus YER155C, strain BEM2 (second series), active compounds read low 0.985 | locus YFR010W, strain ubp6, active compounds read low 1.01 | locus YGL167C, strain pmr1, active compounds read low 1.01 | locus YGL173C, strain kem1, active compounds read low 1 | locus YGL227W, strain vid30, active compounds read low 1 | locus YGL240W, strain doc1, active compounds read low 0.985 | locus YGL253W, strain hxk2, active compounds read low 1.01 | locus YGR078C, strain PAC10, active compounds read low 0.994 | locus YHR013C, strain ard1, active compounds read low 0.969 | locus YHR027C, strain rpn1, active compounds read low 1.01 | [13] 1.07 | [14] 1.07 | locus YHR142W, strain chs7, active compounds read low 1.01 | locus YJL092W, strain hpr5, active compounds read low 0.998 | locus YJL095W, strain BCK1 (second series), active compounds read low 0.998 | [15] 1.04 | locus YJL115W, strain asf1, active compounds read low 0.99 | locus YJL129C, strain trk1, active compounds read low 1.03 | locus YJL154C, strain vps35, active compounds read low 0.997 | locus YJL164C, strain tpk1, active compounds read low 1.01 | locus YJL166W, strain qcr8, active compounds read low 1.01 | locus YJL187C, strain SWE1, active compounds read low 1 | [16] 0.976 | [6] 1.01 | locus YKL160W, strain elf1, active compounds read low 0.996 | locus YKR026C, strain gcn3, active compounds read low 1 | locus YKR091W, strain srl3, active compounds read low 1 | locus YLL001W, strain dnm1, active compounds read low 0.999 | locus YLL026W, active compounds read low 0.999 | locus YLL041C, strain sdh2, active compounds read low 1 | locus YLR027C, strain aat2, active compounds read low 1.01 | [17] 1.03 | locus YLR221C, strain rsa3, active compounds read low 1 | locus YLR258W, strain gsy2, active compounds read low 1 | locus YLR262C, strain YPT6 (second series), active compounds read low 0.991 | locus YLR320W, strain mms22, active compounds read low 0.997 | locus YLR342W, strain FKS1, active compounds read low 1.01 | locus YLR370C, strain arc18, active compounds read low 1.01 | locus YLR384C, strain iki3, active compounds read low 1 | locus YML120C, strain ndi1, active compounds read low 0.999 | locus YMR058W, strain fet3, active compounds read low 1 | locus YMR125W, strain sto1, active compounds read low 0.993 | locus YMR129W, active compounds read low 1.02 | locus YMR205C, strain PFK2, active compounds read low 1.01 | locus YMR231W, strain pep5, active compounds read low 0.998 | locus YMR263W, strain SAP30, active compounds read low 1.01 | locus YMR307W, strain GAS1, active compounds read low 1.02 | locus YNL071W, strain lat1, active compounds read low 1 | locus YNL128W, strain TEP1, active compounds read low 0.987 | [7] 1 | [8] 0.991 | [18] 0.989 | [9] 0.992 | locus YNL209W, strain ssb2, active compounds read low 1.01 | [10] 1.01 | locus YNL248C, strain rpa49, active compounds read low 1.01 | locus YNL322C, strain KRE1 (second series), active compounds read low 0.998 | locus YNR049C, strain mso1, active compounds read low 1 | locus YOR001W, strain rrp6, active compounds read low 0.995 | locus YOR070C, strain gyp1, active compounds read low 0.989 | locus YOR080W, strain dia2, active compounds read low 0.996 | [11] 0.997 | locus YOR083W, strain WHI5, active compounds read low 0.995 | locus YOR106W, strain vam3, active compounds read low 1.04 | [19] 1.05 | locus YOR265W, strain rbl2, active compounds read low 1.01 | locus YOR270C, strain vph1, active compounds read low 1.06 | locus YOR290C, strain snf2, active compounds read low 0.956 | locus YPL051W, strain arl3, active compounds read low 0.994 | [12] 1.01 | locus YPL078C, strain atp4, active compounds read low 1.01 | locus YPL106C, strain sse1, active compounds read low 1 | locus YPL240C, strain hsp82, active compounds read low 1.02 | [20] 1.12

CN(C)CCCSC(=N)N
inactive: [13] 0.951 | [14] 0.968 | [15] 0.963 | [16] 0.903 | [17] 0.982 | [18] 0.92 | [19] 0.966 | [20] 0.978
